RORg inh: blocks mouse ROR gamma transcriptional activity. Drosophila S2 Gal4-RORgamma UAS-luciferase reporter, 20 h. AID 2551. Potency, µM (titrated, usually from 53.6 µM), for the others: top-dose activity change, negative = inhibition, actives largely listed as inhibitors. actives 5.4% (n = 310,000); also: nearly all actives have a fitted effect of over 60% in size
Target sequence (P51450 whole entry, looked up, the tested form may be a part): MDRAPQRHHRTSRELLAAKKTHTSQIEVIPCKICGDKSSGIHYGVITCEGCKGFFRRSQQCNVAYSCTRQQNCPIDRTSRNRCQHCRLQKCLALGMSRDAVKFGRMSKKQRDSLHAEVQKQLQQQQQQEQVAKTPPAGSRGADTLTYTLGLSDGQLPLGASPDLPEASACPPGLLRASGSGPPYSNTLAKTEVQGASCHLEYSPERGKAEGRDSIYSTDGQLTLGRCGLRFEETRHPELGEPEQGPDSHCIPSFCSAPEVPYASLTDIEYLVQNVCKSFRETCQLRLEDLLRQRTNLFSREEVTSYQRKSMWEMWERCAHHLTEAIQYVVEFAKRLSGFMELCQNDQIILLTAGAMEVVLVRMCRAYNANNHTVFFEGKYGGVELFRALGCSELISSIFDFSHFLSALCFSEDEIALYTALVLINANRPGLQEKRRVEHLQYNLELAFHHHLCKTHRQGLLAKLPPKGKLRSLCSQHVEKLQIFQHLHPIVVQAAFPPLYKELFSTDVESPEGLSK
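Luminescence from a UAS-regulated Photinus luciferase reporter in stably transfected Drosophila Schneider cells is measured; decreased signal marks ROR gamma inhibition. Fusion expression is induced by 700 uM copper sulfate for 20 hr.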
Gal4-VP16 FLuc: inhibits Gal4-VP16 luciferase reporter, ROR gamma counter-screen | Drosophila S2 Gal4-VP16 UAS-luciferase, luminescence, 20 h | Potency, µM (series often up to 53.6 µM), inactives show at the highest dose activity, negative = inhibition, actives largely listed as inhibitors | actives 3.5% (n = 310,000) | AID 2546;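 also: Gal4-VP16 expression switched on by copper sulfate through the metallothionein promoter; nearly all actives have a fitted effect of over 50% in size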
KinaseGlo FLuc: counter-screen: inhibitors of Kinase-Glo firefly luciferase; actives 0.28% (n = 200,000); Q27757; AID 1379; Potency, µM (top dose mostly 38.3 µM), for inactives: top-dose activity change, negative = inhibition, actives largely listed as inhibitors; Kinase-Glo luciferase, ATP luminescence, 8 min; also: nearly all actives have a fitted effect of over 60% in size
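Kinase-Glo luciferase light output from ATP and luciferin was measured with 10 uM ATP, within the enzyme's linear range. Buffer: 50 mM imidazole pH 7.2, 50 mM KCl, 7 mM MgCl2, 0.01% Tween 20, 0.05% BSA; luminescence read after 8 min at ambient temperature.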
An asterisk follows results filed as active; [ ] = dose if it differs, or a comment. Sampled rows, rich in hits. Any-hit rate of the full collection: about 6.4%. Calls follow the shape of the dose curve; as a rule, active = well fitted curve in the direction sought with a large enough effect; inconclusive = small, poorly fitted or top-dose-only effect, or another doubt; inactive = no such curve, though single readings can be large; an effect the other way counts as inactive or inconclusive. % is scaled to controls: 0 for no effect and ±100 for the full control effect; potency is read from the fitted curve at half-maximal effect.

Screening Cn1c(=O)c(C(=O)NCCO)c(O)c2ccccc21 returned RORg inh -7.8%, Gal4-VP16 FLuc -8.7% and KinaseGlo FLuc -1.4%.
CCc1nnc(NC(=O)CSc2ncc(-c3ccccc3)[nH]2)s1 was read as RORg inh 6.31µM*, Gal4-VP16 FLuc inconclusive and KinaseGlo FLuc -2.0%.
For CN1CCN(Cc2c(O)ccc3occ(C(=O)c4ccccc4)c23)CC1 the results were RORg inh 5.0%, Gal4-VP16 FLuc -0.5%[0.365 µM] and KinaseGlo FLuc 4.5%.
For Cc1cc(Br)ccc1OCCCCN1CCC(C)CC1 the results were RORg inh -13.3%, Gal4-VP16 FLuc 1.3% and KinaseGlo FLuc 2.6%.
`O=C(NCC(=O)N(c1ccccc1)C(C(=O)NC1CCCCC1)c1cccnc1)c1ccco1` (centres undefined) gave RORg inh 2.9% and Gal4-VP16 FLuc 5.3%.
COc1ccc(-c2noc(CCC(=O)NC3CCCC3)n2)cc1 was read as RORg inh 12.3% and Gal4-VP16 FLuc -5.7%.
Screening Fc1ccccc1NC(=S)N(CCN1CCCCCC1)Cc1cccs1 returned RORg inh 12.0%, Gal4-VP16 FLuc -3.4%[10 µM] and KinaseGlo FLuc -0.6%.
For O=C(/C=C/Nc1ccc(F)c(Cl)c1)c1ccccc1 the results were RORg inh 31.3% and Gal4-VP16 FLuc -0.3%.
Screening CC(=O)NC(=S)Nc1ccc(-c2nc3ccc(C)cc3s2)cc1 returned RORg inh 0.501µM*, Gal4-VP16 FLuc 1.78µM* and KinaseGlo FLuc -5.1%.
Screening CCOC(=O)c1sc(N)c(C(=O)Nc2ccc(C)cc2C)c1C returned KinaseGlo FLuc -0.7%.
`Nn1c(SCC(=O)Nc2ccc3c(c2)OCCO3)nncc1=O` gave RORg inh 8.2% and Gal4-VP16 FLuc -8.4%.
`CCOC(=O)Cc1cc(=O)n2[nH]c(C)c(-c3ccc(OC)cc3)c2n1` gave RORg inh -15.0%[0.365 µM] and KinaseGlo FLuc 2.6%.
For CCCCC[C@H](O)/C=C/[C@H]1CCC(=O)[C@@H]1CCCCCCC(=O)N1CCCCC1CO (some centres undefined) the results were RORg inh 0.0% and Gal4-VP16 FLuc -8.6%.
CCCCc1nc2cc(C(=O)NCc3nccn3CC)ccc2o1 was read as RORg inh -27.2% and Gal4-VP16 FLuc inconclusive.
Screening O=c1[nH]c(CN2CCN(Cc3ccccc3)CC2)nc2scc(-c3ccccc3)c12 returned RORg inh 1.0% and Gal4-VP16 FLuc 0.2%.
CCc1ccc(OC(C)C(=O)Nc2ccc(S(=O)(=O)Nc3nccs3)cc2)cc1 (centres undefined) was read as RORg inh -19.0% and Gal4-VP16 FLuc -5.9%.
Screening Cc1ccc2oc(-c3ccc(NC(=O)CC(C)C)cc3)nc2c1 returned RORg inh 0.282µM*, Gal4-VP16 FLuc 1.12µM* and KinaseGlo FLuc -2.9%.
`CCCn1c(=N)n(CC(=O)c2ccc([N+](=O)[O-])cc2)c2ccccc21` gave RORg inh 1.58µM*, Gal4-VP16 FLuc -7.7% and KinaseGlo FLuc 0.2%.
`COc1ccc(-c2nnc(NC(=O)c3ccc(S(=O)(=O)N4COCC4(C)C)cc3)o2)cc1` gave RORg inh 0.224µM*, Gal4-VP16 FLuc 0.398µM* and KinaseGlo FLuc 1.2%.
`CNC(=O)CCN(Cc1ccco1)S(=O)(=O)c1ccc(OC)c(OC)c1` gave RORg inh 30.9% and Gal4-VP16 FLuc 20.8%.
For O=C(NC(=S)Nc1ccc(N2CCCCC2)cc1)c1ccc2c(c1)OCCO2 the results were RORg inh 3.55µM*, Gal4-VP16 FLuc 5.01µM* and KinaseGlo FLuc 2.0%.
`COc1ccccc1NC(=O)CSc1nnc(CCC(=O)Nc2ccccc2F)n1C` gave RORg inh 10.4% and Gal4-VP16 FLuc -4.9%.
O=C(NC1CC1)C1CCN(C2CCN(C(=O)Cc3ccc4c(c3)OCO4)CC2)CC1 was read as RORg inh 10µM*, Gal4-VP16 FLuc -15.9% and KinaseGlo FLuc -0.2%.
Screening O=C(CCN1C(=O)/C(=C/c2cccs2)SC1=S)N1CCCCC1 returned RORg inh 11.2µM* and Gal4-VP16 FLuc inconclusive.
Screening O=C(c1ccc(N2CCCCC2)c([N+](=O)[O-])c1)N1CCN(c2ccccn2)CC1 returned RORg inh inconclusive, Gal4-VP16 FLuc inconclusive and KinaseGlo FLuc 0.4%.
Screening CCn1c(CC(=O)Nc2ccc(F)cc2)nnc1SCC(=O)N1CCOCC1 returned RORg inh 0.0% and Gal4-VP16 FLuc -10.5%.
`CCC(=O)NC(c1ccco1)c1cc(Cl)c2cccnc2c1O` (centres undefined) gave RORg inh 1.41µM*, Gal4-VP16 FLuc 2.82µM* and KinaseGlo FLuc -3.9%.

From PubChem BioAssay
